# Test results from PubChem BioAssay AID604 (The Scripps Research Institute Molecular Screening Center, 2007).
# In all, about 60,000 compounds went through this assay and about 210 (0.35%) were called active.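 The calls were made as follows: active = inhibition above the screen-wide mean inhibition plus 3 SD (cut at about 18% in these data); inactive = the rest.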 For the sample, actives were picked, then their nearest neighbours and some compounds at random.
# Target: Rho-associated protein kinase 2 (Homo sapiens) (UniProt O75116)
# Sequence (O75116 whole entry, looked up): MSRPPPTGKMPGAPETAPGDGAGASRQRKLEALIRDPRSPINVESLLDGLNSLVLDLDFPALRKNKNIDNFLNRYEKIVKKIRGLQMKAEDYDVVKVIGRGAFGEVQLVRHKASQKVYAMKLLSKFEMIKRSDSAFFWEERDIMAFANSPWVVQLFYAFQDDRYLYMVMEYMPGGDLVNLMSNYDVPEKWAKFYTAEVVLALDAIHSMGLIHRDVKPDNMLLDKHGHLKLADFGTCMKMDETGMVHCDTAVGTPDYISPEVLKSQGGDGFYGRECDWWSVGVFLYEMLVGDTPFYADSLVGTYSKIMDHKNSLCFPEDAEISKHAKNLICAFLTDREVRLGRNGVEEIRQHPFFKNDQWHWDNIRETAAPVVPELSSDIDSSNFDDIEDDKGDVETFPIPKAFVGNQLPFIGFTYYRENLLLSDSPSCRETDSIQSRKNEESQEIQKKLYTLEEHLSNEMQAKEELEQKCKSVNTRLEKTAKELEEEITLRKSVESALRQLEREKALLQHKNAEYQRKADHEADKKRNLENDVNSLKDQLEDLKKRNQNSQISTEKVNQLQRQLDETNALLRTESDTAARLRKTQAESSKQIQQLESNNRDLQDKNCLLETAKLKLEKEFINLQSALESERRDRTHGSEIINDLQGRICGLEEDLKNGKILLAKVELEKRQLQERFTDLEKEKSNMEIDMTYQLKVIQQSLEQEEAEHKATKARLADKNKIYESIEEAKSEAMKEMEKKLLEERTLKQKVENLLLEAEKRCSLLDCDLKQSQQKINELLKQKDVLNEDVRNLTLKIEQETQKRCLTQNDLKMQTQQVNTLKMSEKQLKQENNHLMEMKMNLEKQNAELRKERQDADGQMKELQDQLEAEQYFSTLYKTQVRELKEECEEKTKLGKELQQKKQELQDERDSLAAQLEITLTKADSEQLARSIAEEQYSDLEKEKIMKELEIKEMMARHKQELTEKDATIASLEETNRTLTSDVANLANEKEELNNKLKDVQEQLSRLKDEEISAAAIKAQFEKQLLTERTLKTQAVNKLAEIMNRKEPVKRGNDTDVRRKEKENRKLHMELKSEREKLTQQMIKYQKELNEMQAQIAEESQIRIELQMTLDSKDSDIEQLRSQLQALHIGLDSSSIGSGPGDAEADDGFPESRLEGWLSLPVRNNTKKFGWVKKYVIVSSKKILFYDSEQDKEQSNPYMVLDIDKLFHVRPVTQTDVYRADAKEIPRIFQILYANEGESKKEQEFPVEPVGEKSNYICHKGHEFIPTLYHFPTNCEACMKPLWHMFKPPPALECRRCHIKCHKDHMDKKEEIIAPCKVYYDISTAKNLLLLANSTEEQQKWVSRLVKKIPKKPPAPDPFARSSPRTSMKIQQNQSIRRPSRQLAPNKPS
# Assay: ROCK2 enzymatic activity blockers – biochemical, high-throughput, luminescence, primary screen (AID 604);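 also: plate controls were DMSO wells for no effect and Y-27632 control wells after no-enzyme background subtraction for full effect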
# Conditions: purified ROCK2, Kinase-Glo ATP depletion luminescence; at 6 µM; stronger effect = higher value
row,Structure (SMILES),inhibition
1,CCCOC(=O)Cc1c(O)c2ccccc2[nH]c1=O,1.5% (inactive)
2,CC(C)n1c(NCc2c[nH]c3ccccc23)nc2ccccc21,2.4% (inactive)
3,C[C@H](NC(=O)NCCc1ccccc1)C(=O)O,4.7% (inactive)
4,CN1C(=O)CC(N2CCN(c3ccccn3)CC2)C1=O (stereo not given),0.7% (inactive)
5,CC(=C1C(=O)c2ccccc2C1=O)N1CCN(c2ccccn2)CC1,7.8% (inactive)
6,CC1=C(C(=O)OCc2ccccc2)C(c2ccco2)n2ncnc2N1 (stereo not given),-9.2% (inactive)
7,COc1ccc(OC)c(N=Cc2c(O)[nH]c3ccccc23)c1,12.3% (inactive)
8,CCOc1ccccc1NC(=O)CCc1ccc(C)o1,0.9% (inactive)
9,Cc1cc(NC(=O)CCC(=O)N(c2cccc(F)c2)C(C(=O)NC2CCCC2)c2ccncc2)no1 (stereo not given),4% (inactive)
10,CCOC(=O)C1=C(C)NC(C)=C(C(=O)OCC)C1c1ccccn1,-6.7% (inactive)
11,Cc1cc(N=CC2=C(O)CCCC2=O)no1,4.3% (inactive)
12,O=C(CN1CCOCC1)Nc1cc(Cl)ccc1Cl,2.5% (inactive)
13,Cc1oc(CC(C)C)c(CN2CCCC2)c1C(=O)O,0.9% (inactive)
14,CCOC(=O)N1CCC(NC(=O)Cn2cc3c(n2)CCCCC3)CC1,9% (inactive)
15,O=C(Nc1ccn(Cc2ccc(F)cc2)n1)c1ccncc1,18.1% (inactive)
16,CCCC(=O)Nc1ccc2c(c1)nc1n2CCSC1,-0.6% (inactive)
17,Cc1ccc(S(=O)(=O)N2CCCC2C(=O)NCc2ccco2)cc1 (stereo not given),-1.2% (inactive)
18,Cc1cccc(OCc2nnc(SCC(=O)N3CCN(C(=O)c4ccco4)CC3)n2C)c1C,3.2% (inactive)
19,Cc1noc(C)c1C(=O)Nc1ccccn1,8.1% (inactive)
20,CC(C)=C(NC(=O)c1ccco1)C(=O)NCCc1nc2ccccc2[nH]1,1.2% (inactive)
21,Cc1ccsc1-c1nc(CSCC(=O)NCCN2CCCC2)c(C)o1,-0.8% (inactive)
22,Cc1occc1C(=O)N1CCCc2ccccc21,1% (inactive)
23,CC(C)OC(=O)C(C#N)c1nc2ccccc2nc1N1CCN(Cc2ccc3c(c2)OCO3)CC1 (stereo not given),3.1% (inactive)
24,O=C(NCCCN1CCN(Cc2ccccc2)CC1)C1CCN(S(=O)(=O)N2CCCC2)CC1,2.6% (inactive)
25,O=C(Nn1cnc2ccccc2c1=O)c1ccc(F)cc1Cl,4.2% (inactive)

row,Structure (SMILES),inhibition
1,Cc1ccc(S(=O)(=O)c2nc(NCCCn3ccnc3)sc2Cl)cc1,1.7% (inactive)
2,CC(C)C1Cc2c(sc3c2c(=O)n(-c2ccccc2)c2nncn32)CO1 (stereo not given),5.5% (inactive)
3,Cc1ccccc1-c1nc(CS(=O)(=O)CC(=O)N2CCc3ccccc3C2)c(C)o1,-0.8% (inactive)
4,CNC(=O)C1CC(=O)N(Cc2ccc3c(c2)OCO3)C(=Nc2ccc(F)cc2)S1 (stereo not given),-7.4% (inactive)
5,CCOC(=O)CSc1nnc(NC(=O)c2cccc(S(=O)(=O)N3CCCC3)c2)s1,-2.8% (inactive)
6,O=S(=O)(Nc1ccccn1)c1ccc(Oc2ccccc2)cc1,-6.5% (inactive)
7,Cc1ccc(N2CCN(S(=O)(=O)N(C)C)CC2)cc1Cl,8.1% (inactive)
8,Cc1ccc(O)c(NC(=O)COc2cc(C)ccc2C)c1,3.2% (inactive)
9,COc1cc2c(cc1OC)C(c1ccncc1)CC(=O)N2 (stereo not given),9.6% (inactive)
10,CCOc1ncccc1C(=O)OCc1cn2cc(Cl)ccc2n1,12.7% (inactive)
11,CC(C)Cc1ccc(S(=O)(=O)N2CCN(C(=O)c3ccco3)CC2)cc1,8% (inactive)
12,CCN(CC)CCN1C(=O)C(=O)/C(=C(/O)c2ccc(OC)c(OC)c2)C1c1ccccn1 (stereo not given),1.6% (inactive)
13,CN1C(=O)c2ccc(NC(=O)c3c(F)c(F)c(F)c(F)c3F)cc2C1=O,9.3% (inactive)
14,Cc1cc(C)nc(SCc2ccccc2C#N)n1,6% (inactive)
15,Cc1nn(-c2ccccc2)c2[nH]c(C(F)(F)F)cc(=O)c12,-0.3% (inactive)
16,COc1ccc(OC)c2sc(NC(=O)C3COc4ccccc4O3)nc12 (stereo not given),-3.1% (inactive)
17,CSc1ccc(NC(=O)N2CC(C)OC(C)C2)cc1 (stereo not given),6.5% (inactive)
18,O=c1c(F)cn(C2CCCO2)c(=O)n1Cc1ccccc1Cl (stereo not given),-7.2% (inactive)
19,O=P(c1ccc2c(c1)OCCO2)(N1CCOCC1)N1CCOCC1,-3.2% (inactive)
20,CCc1ccc2oc(-c3ccc(N)cc3)nc2c1,4.1% (inactive)
21,Brc1cnc(N2CCCC2)nc1N1CCCCC1,2% (inactive)
22,Cc1cccc2cc(CN(Cc3nnnn3Cc3ccccc3)C3CCCC3)c(=O)[nH]c12,-0.6% (inactive)
23,Fc1cnc(N2CCOCC2)nc1NCc1ccccc1,-0.4% (inactive)
24,CCn1c(SCC(=O)Nc2cc(C)c(Cl)cc2OC)nnc1-c1ccco1,3.2% (inactive)
25,CCOc1ccc(CCNC(=O)C(CC)n2nc(C)n3c(cc4sccc43)c2=O)cc1OCC (stereo not given),-3.8% (inactive)

row,Structure (SMILES),inhibition
1,COC(=O)c1cc(OC)c(OC)cc1NC(=O)C1CCCO1 (stereo not given),5.6% (inactive)
2,COC(=O)C(C)n1cnc2c(nnn2-c2cccc(Cl)c2)c1=O (stereo not given),7.7% (inactive)
3,CC(C)NS(=O)(=O)c1ccc(CCC(=O)N2CCOCC2)cc1,1.3% (inactive)
4,COc1ccccc1N(CC(=O)N1CCCCC1)S(=O)(=O)c1ccccc1,5.5% (inactive)
5,COc1cccc(N(CC(=O)Nc2cccc(F)c2)S(C)(=O)=O)c1,-1.3% (inactive)
6,CC(C(=O)N1CCOCC1)N1c2cccc3cccc(c23)S1(=O)=O (stereo not given),11.3% (inactive)
7,O=C(CC1Nc2ccccc2NC1=O)Nc1ccccc1 (stereo not given),3% (inactive)
8,CC1Cc2ccccc2N1C(=O)CSc1nnc(-c2ccc(S(=O)(=O)N3CCCCC3)cc2)o1 (stereo not given),-4.4% (inactive)
9,O=C(Nc1nc(-c2ccncc2)cs1)C1COc2ccccc2O1 (stereo not given),114% (active)
10,COc1ccc(N2C(=O)C3CCCN3C2c2cccs2)cc1 (stereo not given),-2.8% (inactive)
11,COc1ccc(Cc2nnc(NS(=O)(=O)Cc3ccccc3)s2)cc1,-0.2% (inactive)
12,NC(=O)C1CCN(C2OC(=O)c3ccccc32)CC1 (stereo not given),7.4% (inactive)
13,N#CCCN1CCN(S(=O)(=O)c2ccc(S(=O)(=O)NC3CC3)cc2)CC1,1.7% (inactive)
14,CCCOc1ccc(N2CC(C(=O)Nc3ccccn3)CC2=O)cc1 (stereo not given),2.5% (inactive)
15,CCc1c(C)nc(N2CCN(Cc3ccccc3)CC2)[nH]c1=O,-0.6% (inactive)
16,O=C(C1=C(O)C(=O)N(c2ncccn2)C1c1cccs1)c1ccco1 (stereo not given),-11.1% (inactive)
17,CCOC(=O)Cc1csc(NC(=O)CN(C)S(=O)(=O)c2ccc3c(c2)CCC(=O)N3)n1,2.4% (inactive)
18,COc1ccc(N=Cc2c(O)[nH]c3ccccc23)cc1OC,36.8% (active)
19,CCOC(=O)NC(C(F)(F)F)(C(F)(F)F)P(=O)(c1ccccc1)c1ccccc1,3.9% (inactive)
20,C=CCn1c(C)cc(C(=O)CN2C(=O)c3ccccc3C2=O)c1C,2.5% (inactive)
21,C(=C\c1ccccc1)/CSc1nnc(-c2cccnc2)n1Cc1ccco1,5% (inactive)
22,O=C1CC(N2CCN(C(c3ccccc3)c3ccccc3)CC2)C(=O)N1 (stereo not given),5.5% (inactive)
23,Cc1noc(COc2ccccc2OCC(O)CNC(C)(C)C)n1 (stereo not given),1.2% (inactive)
24,C=CCn1cnc2scc(-c3ccccc3)c2c1=O,1.2% (inactive)
25,O=C1CCCC2=C1C(c1cccs1)n1nc(SCc3ccccc3)nc1N2 (stereo not given),2% (inactive)

row,Structure (SMILES),inhibition
1,O=C(Nc1ccccc1F)c1cc(S(=O)(=O)N2CCCCC2)cs1,9.5% (inactive)
2,COc1ccc(CCNC(=O)CCCCn2c(=O)[nH]c3ccccc3c2=O)cc1OC,4.9% (inactive)
3,O=C(c1cccs1)N(C(=O)c1cccs1)c1ccccn1,3.6% (inactive)
4,CCCc1nc(SCC(=O)Nc2ccccc2OC)c2c(=O)n(C)c(=O)n(C)c2n1,1.6% (inactive)
5,COc1cc(N=Cc2c(O)[nH]c3ccccc23)cc(OC)c1OC,58.4% (active)
6,O=C(NCc1ccco1)C1CCCN(S(=O)(=O)c2cnc[nH]2)C1 (stereo not given),3.2% (inactive)
7,CCC1(C)N(O)C(C)(C)C(c2ccc(OC)cc2)=[N+]1[O-] (stereo not given),2.5% (inactive)
8,O=C(CC1N=C2c3ccccc3N=C(SCc3ccccc3Cl)N2C1=O)NCc1ccco1 (stereo not given),2.8% (inactive)
9,O=c1c(-c2ccc3c(c2)OCCO3)c(C(F)(F)F)oc2cc(O)cc(O)c12,-3.1% (inactive)
10,COc1cc(=O)[nH]c(=O)n1C(=O)Cc1ccccc1,-0.6% (inactive)
11,COc1ccc(C2CC(c3ccc(C)cc3)Nc3nc(N)nn32)cc1 (stereo not given),-2.6% (inactive)
12,CS(=O)(=O)c1ccc2nc(NC(=O)C3CCCCC3)sc2c1,6.5% (inactive)
13,Cc1cc(NC(=O)CSCc2nc(-c3cccc(Cl)c3)oc2C)no1,3.5% (inactive)
14,Cc1nonc1OCCn1nnnc1N,4% (inactive)
15,O=c1[nH]c(=O)n(Cc2ccco2)c2c1C(C(F)(F)F)(C(F)(F)F)N=C(c1ccco1)N2,5% (inactive)
16,CC(=O)Cc1nsc(NC(=O)c2ccc(COc3ccc(C)cc3)o2)n1,2.4% (inactive)
17,Cc1c(NC(=O)C(C)OC(=O)c2cc3c4ccccc4n(C)c3s2)c(=O)n(-c2ccccc2)n1C (stereo not given),5.5% (inactive)
18,CCn1c(=N)n(CC(=O)c2cccc(OC)c2)c2ccccc21,-1.1% (inactive)
19,O=C(c1ccco1)N1CCN(C(=O)C2CC(c3ccc(F)cc3)=NO2)CC1 (stereo not given),1.1% (inactive)
20,COc1cccc(-c2nn(C)c3sc(C(=O)N4CCN(c5ccccc5)CC4)cc23)c1,6.1% (inactive)
21,NC(=O)Cn1c(=O)oc2ccccc21,-2% (inactive)
22,OCCNCCCCOc1ccccc1F,5.9% (inactive)
23,Cc1ccc(C(=O)NCC2CCCO2)o1 (stereo not given),4.3% (inactive)
24,O=C1C=C(NCCNc2c(F)c(F)c(CO)c(F)c2F)CCC1,1.5% (inactive)
25,CSc1ccc(S(=O)(=O)NCc2ccc(Cl)cc2)cc1,5.4% (inactive)
